Only some compounds are listed: those with a hit (about 2.4% of all), similar ones and a draw of the others.
GLP-1R inv ag = acts as inverse agonist at human GLP-1 receptor; HEK293 GLP-1R CRE-luciferase, luminescence, 24 h; GLP-1R form is constitutively active; Potency, µM (titrated, usually from 38.3 µM), actives largely listed as inhibitors; 410,000 compounds, 1.6% hits; further: nearly all actives have a fitted effect of over 55% in size
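qHTS in 1536-well format: reporter HEK293 cells expressing constitutive GLP-1R activity in DMEM + 10% Nu serum, 24 hr with compounds at 37 deg C, luminescence read after 12 min with detection reagent.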
TRHR enhancer = TRH receptor (human) allosteric enhancement | 360,000 compounds, 0.66% hits | enhancement, % at 2 µM | TRHR cells, fluo-8 calcium fluorescence, EC20 TRH enhancement; in the data active means enhancement above about 30%
Target sequence (P34981 whole entry, looked up): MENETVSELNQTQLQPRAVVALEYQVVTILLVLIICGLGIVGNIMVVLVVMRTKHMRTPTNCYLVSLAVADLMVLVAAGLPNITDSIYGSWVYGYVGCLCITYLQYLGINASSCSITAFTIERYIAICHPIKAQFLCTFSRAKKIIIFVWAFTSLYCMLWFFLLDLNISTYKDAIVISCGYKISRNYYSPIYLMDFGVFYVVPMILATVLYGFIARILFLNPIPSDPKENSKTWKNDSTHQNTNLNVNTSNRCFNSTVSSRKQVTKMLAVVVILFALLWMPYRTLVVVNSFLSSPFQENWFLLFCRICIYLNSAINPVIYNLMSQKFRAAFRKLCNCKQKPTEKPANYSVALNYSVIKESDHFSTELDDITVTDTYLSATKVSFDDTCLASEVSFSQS
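TRHR-expressing cells loaded with fluo-8 calcium dye were read kinetically (ex 480/em 530) during compound addition, then stimulated with an EC20 of TRH (10 nM final). Enhancement of the Gq-mediated intracellular calcium response was scored.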
GLP1R ag = GLP-1 receptor (human) agonism. HEK293 GLP-1R CRE-luciferase, luminescence, 4-6 h; cells express a hypersensitive GLP-1R form. 380,000 compounds, 0.007% hits. Potency, µM (top dose mostly 45.6 µM), usual class: activators. AID 624172
PTHR1 agonist = activates the human parathyroid hormone receptor PTHR1. HEK293 GP2 PTHR1 cells, GloSensor cAMP luminescence, 1 h. Potency, µM (series often up to 115 µM), actives largely listed as activators. 410,000 compounds, 0.075% hits; further: nearly all actives have a fitted effect of over 55% in size
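HEK-293-derived GP2 cells expressing PTHR1 and a GloSensor cAMP reporter, 3,000/well, plated overnight, given luciferin plus IBMX (each 0.5 mM as added) for 1 h at 37 °C, then compound for 1 h at 37 °C. Luminescence was read after 15 min at room temperature.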
TRHR ag = TRH receptor (human) agonism. P34981. TRHR cells, calcium flux fluo-8, FDSS agonist mode. activation, % at 2 µM. 360,000 compounds, 0.18% hits. AID 493084; in the data active means activation above about 30%
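Agonist-mode FDSS calcium read (Ex 480/Em 530, 1 s cycles) in 1536-well TRHR cells with fluo-8 dye, after 10-cycle baseline and 23 nL compound addition; TRH at EC20 (10 nM final) added afterwards for the enhancer phase.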
GLP1R cytotox = cytotoxic in the GLP-1 receptor inverse agonist counter-screen; HEK293 cAMP-luciferase reporter cells, luminescence, 24 h; Potency, µM (series often up to 38.3 µM), hits mostly inhibitors; 410,000 compounds, 0.13% hits;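 further: loss of luciferase light is scored as toxicity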
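1536-well qHTS counterscreen of the MLSMR; 200 cells/uL, 12 h pre-incubation, 23 nL cpd, 24 h at 37 deg C 5% CO2, luciferase detection reagent, 12 min RT, luminescence. Inhibition = undesired.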
Large screens that a line does not name were inactive; ! = repeats disagree. Unless noted, the call rests on the fitted dose curve; in most records, active means well fitted curve in the direction sought with a large enough effect; inconclusive means small, poorly fitted or top-dose-only effect, or another doubt; inactive means no such curve, though single readings can be large; an effect the other way counts as inactive or inconclusive.

Cc1oc(-c2ccc(Cl)cc2)nc1CSCC(=O)NC1CCN(Cc2ccccc2)CC1	GLP-1R inv ag inconclusive
COc1cccc(CN(C)Cc2nc(Cc3ccccc3Cl)no2)c1	GLP-1R inv ag inconclusive
CC(/C=N/NC(=O)c1nnn(-c2nonc2N)c1CN(C)C)=C\c1ccco1	none
Cc1csc(NC(=O)CSC2=NS(=O)(=O)c3cc(F)ccc3N2)n1	none
CCc1ccc(NC(=O)C(CC)n2c(=O)c(-c3ccccc3NC(C)=O)nc3ccccc32)cc1 (configuration not stated)	GLP-1R inv ag 11.2µM (no result: GLP1R ag)
COc1ccc(S(=O)(=O)n2cccc2)cc1OC	GLP1R ag inconclusive
Cc1nn(Cc2ccc(Br)cc2)c(C)c1NC(=O)c1nn(C)cc1Cl	TRHR enhancer 31
Cc1ccc(C(OCC(O)CNCc2ccc(F)cc2)c2ccccc2)cc1 (configuration not stated)	GLP-1R inv ag 5.62µM, GLP1R cytotox inconclusive
CC1CCCC(C)N1C(=O)Cn1cc(/C=C2/C(=O)Nc3ccccc32)c2ccccc21 (configuration not stated)	GLP-1R inv ag 5.6µM, GLP1R cytotox inconclusive
CCN(CC)CCNC(=O)c1ccc2c(c1NCCO)C(=O)c1ccccc1C2=O	GLP-1R inv ag inconclusive, GLP1R cytotox 5µM
O=C(N[C@@H]1CCC(=O)N(CC[C@H](Sc2ccc(Br)cc2)c2ccccc2)CC1)OCc1ccccc1	GLP-1R inv ag inconclusive
CCOC(=O)c1ccc(NC(=O)C2(c3ccc(OC)cc3)CCCC2)cc1	GLP-1R inv ag 5µM
CC(=O)NCCC(=O)N1CCc2c([nH]c3ccccc23)C1c1cccc(Cl)c1 (configuration not stated)	GLP-1R inv ag 5.01µM
CCN(c1ccccc1)S(=O)(=O)c1ccc(Cl)c(C(=O)OCC(=O)NC(=O)C(C)C)c1	none
COc1ccc(C(=O)N[C@H](C(=O)NCc2ccco2)C(C)C)cc1	none
CCOc1ccc2nc(N3CCCC(C(=O)NCCc4ccc(Cl)cc4)C3)sc2c1 (configuration not stated)	none (no result: GLP1R ag)
O=C(C1CCCCC1)N1CCCc2ccccc21	GLP-1R inv ag inconclusive
CCN(CC)c1ccc(/C=C(/C#N)C(=O)NCc2ccccc2)o1	TRHR ag 58.7
COc1ccc(S(=O)(=O)N(C)CC(=O)NCCC2=CCCCC2)cc1	GLP-1R inv ag inconclusive, TRHR enhancer 35
COCc1cc(=O)[nH]c(/N=C(\N)Nc2c(F)cccc2F)n1	none
OC1(c2ccccc2)CC(c2ccccc2)c2ccccc2O1 (configuration not stated)	GLP-1R inv ag 11.2µM, GLP1R cytotox inconclusive (no result: TRHR enhancer, TRHR ag)
Cc1ccc2c(c1)Cc1c(nc(-c3ccc(F)cc3)nc1SCC(=O)N1CCCCC1)O2	TRHR enhancer 33 (no result: GLP1R ag)
CN(C)c1ccc(CNC(=O)CCc2ccc(S(=O)(=O)N3CCCCCC3)cc2)cc1	GLP-1R inv ag 11µM
CCOC(=O)c1ccccc1Nc1cn(C(C)=O)c2ccccc12	none
O=C(O)Cn1cc(/C=C/[N+](=O)[O-])c2ccccc21	none
COc1cc(OC)cc(-c2c(C#Cc3ccsc3)c3cc(-c4ccc(N(C)C)nc4)ccc3n2C)c1	none (no result: TRHR enhancer, TRHR ag)
Cc1cc(C)cc(-n2c(C)cc(/C=N/NC(=O)CN(c3c(C)cccc3C)S(C)(=O)=O)c2C)c1	GLP-1R inv ag inconclusive
CC(C)=CC(=O)Nc1ccc(S(=O)(=O)Nc2ccccn2)cc1	TRHR enhancer 36.8
Cc1csc(NC(=O)c2ccc(COc3ccccc3)o2)n1	TRHR enhancer 30
CCOc1ccccc1C(=O)Nc1ccc(NC(=O)c2ccccc2)cc1	TRHR enhancer 33.5
CC1CCN(S(=O)(=O)c2ccc3c(c2)oc(=O)n3CC(=O)O)CC1	PTHR1 agonist inconclusive (no result: GLP1R ag)
COc1ccc(NC(=S)NC(NC(=O)c2cccc(C)c2)C(Cl)(Cl)Cl)c([N+](=O)[O-])c1 (configuration not stated)	GLP-1R inv ag 8.9µM, GLP1R cytotox inconclusive
CC(OC(=O)c1cnc(Cl)c(Cl)c1)C(=O)NCc1ccccc1 (configuration not stated)	none
CCCc1c(C)c2ccccc2[nH]c1=O	TRHR enhancer 40.8
CCOC(=O)C1=C(c2ccccc2)N=c2s/c(=C\c3cccc(O)c3)c(=O)n2C1c1cccs1 (configuration not stated)	GLP-1R inv ag 11µM
COc1ccc(NC(=O)CCc2c(C)nc3cc(-c4cccc(F)c4)nn3c2C)cc1Cl	TRHR enhancer 40.5
O=C(NCCN1CCOCC1)c1ccc(Cl)c(Cl)c1	none
O=C(NCc1ccccn1)c1cccc(NS(=O)(=O)c2ccccc2)c1	none
C/C(=N/NC(=O)c1nnn(-c2nonc2N)c1COc1ccccc1)c1ccccc1Cl	GLP-1R inv ag inconclusive
O=C(Cn1ncc2c3ccccc3n(Cc3ccccc3F)c2c1=O)N1CCCCCC1	none (no result: GLP1R ag)
COc1cc(C)ccc1NC(=O)Cc1csc(NC(=O)Nc2ccccc2OC)n1	GLP-1R inv ag 10µM, GLP1R cytotox inconclusive
CCOC(=O)N1CCC(NC(=O)c2cnn3c2NC(c2ccco2)CC3C(F)(F)F)CC1 (configuration not stated)	TRHR enhancer 32.2
O=C(Nc1nnc([C@@H]2C[C@H](O)[C@@H](CO)O2)s1)Nc1cccc(Cl)c1Cl	none (no result: TRHR enhancer, TRHR ag)
Cc1ccc(-c2nc(CS(=O)(=O)CC(=O)NCCCN(Cc3ccccc3)C(C)C)c(C)o2)cc1	GLP-1R inv ag 4.5µM, GLP1R cytotox inconclusive
CCOc1ccc(C(O)(CCC(C)C)C(CN2CCOCC2)c2ccccc2)cc1 (configuration not stated)	GLP-1R inv ag 3.2µM, GLP1R cytotox inconclusive
O=C(NC1CCCN(Cc2ccc(Cl)cc2)C1)C1CCC1 (configuration not stated)	TRHR enhancer 31
CCn1c(SCC(=O)NC2CCCC2)nnc1-c1ccccn1	none
O=C(NC(NC(=S)Nc1ccccc1Cl)C(Cl)(Cl)Cl)c1cccc(Cl)c1 (configuration not stated)	GLP-1R inv ag 2.8µM
Cc1cc(C)c(NC(=O)CNC(=O)c2ccc3c(=O)n4c(nc3c2)CCC4)c(C)c1	none
Cc1[nH]c2ccc(F)cc2c1CCNC(=O)c1cc2cc(Cl)ccc2oc1=O	none (no result: GLP1R ag)
COc1c2ccoc2nc2c(OC)cccc12	none

Source: PubChem BioAssay
